We go through 30 compounds from PubChem BioAssay (EPA / NIEHS).

Active and inactive are the calls of the source. Rule for the calls: active = hit-call score of the fitted dose curve at least 0.9, where 1 is the maximum; inactive = score below 0.9.

One assay is described as follows: ATG_EGR_CIS: Attagene CIS-FACTORIAL HepG2 Assay for human Early Growth Response 1 (EGR1) (AID 2282938). The note with it: HepG2 Attagene CIS-FACTORIAL EGR reporter mRNA; actives raise or lower the signal. The method, boiled down:
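Activity is taken as induction or loss of reporter mRNA versus DMSO, fitted bidirectionally. Transcripts from cis-regulated reporter units in transiently transfected HepG2 were measured after 24 h by RT-PCR with capillary electrophoresis.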
Take `O=C(N[C@@H](Cc1ccccc1)[C@@H](O)C(=O)N1C[C@@H](O)[C@@H](O)C1)c1cc2cc(Cl)ccc2[nH]1`: the call was inactive.
For the compound `CCCCCCCCCCCCCCCC`, the result was inactive.
Same read-out and setting: the entry for `Cc1ccc(C)c(C)c1` is “inactive”; for `C=CCOC(=O)c1ccccc1C(=O)OCC=C` it is “inactive”; for `CCCCCCCCCCC` it is “inactive”.
For `COc1cc(-c2nc(NC(=O)c3cc4cc(C)cc(C)c4n3CC(=O)O)sc2CCC2CCCCC2)c(OC)cc1Cl`, the AC50 was 9.13 µM (active).
Take `Cc1cc(NC(=O)C(=O)O)cc(C)c1Oc1ccc(O)c2c1CCC2`: the outcome was inactive.
Still for that read-out and setting: in the case of `O=C(OCCCCCOC(=O)c1ccccc1)c1ccccc1` it was “inactive”; in that of `COC(=O)c1ccc(O)cc1`, “inactive”.
On the same count and under the same terms, in the case of `CCCCCCCC=O` it was “inactive”; in that of `CCCCC(CC)COC(=O)CC(C(=O)OCC(CC)CCCC)S(=O)(=O)O` (stereo not given), “inactive”; in that of `C[Si]1(C)O[Si](C)(C)O[Si](C)(C)O[Si](C)(C)O1`, “inactive”.
On the same count and under the same terms, the entry for `C=CCc1ccc(O)c(OC)c1` is “inactive”.
In the case of `NS(=O)(=O)c1cc2c(cc1Cl)NCNS2(=O)=O`, the result was inactive.
On to `COc1cc(/C=C/C(=O)CC(=O)/C=C/c2ccc(O)c(OC)c2)ccc1O`, for which the AC50 is 42.5 µM (active).
Take `CCOC(=O)CCC(=O)OCC`: the compound was called inactive.
Same read-out and setting: in the case of `CC(CO)OC(C)CO` (stereo not given) (tested in a mixture with another compound) it was “inactive”; in that of `O=C(O)CCCCC(=O)O`, “inactive”.
On the same count and under the same terms, the entry for `Cc1cc(=O)[nH]c(=S)[nH]1` is “inactive”; for `Cc1nc(-c2ccc3c(c2)CCN(CCC2CCC(NC(=O)/C=C/c4ccc(F)cc4)CC2)CC3)no1` (stereo not given) it is “inactive”.
Consider `Oc1ccc2c(c1)OC[C@@H](N1CCC(O)(c3ccc(F)cc3)CC1)[C@H]2O`, for which the AC50 was 50 µM (active).
With `NCC1(Cc2noc(=O)[nH]2)CCCCC1`, the result was inactive.
With `NCCO`, the outcome was inactive.
As for `CC1=C(/C=C/C(C)=C/C=C/C(C)=C/CO)C(C)(C)CCC1`, the AC50 is 80.7 µM (active).
For the compound `Cc1cccc([N+](=O)[O-])c1C`, the call was inactive.
Still for that read-out and setting: in the case of `CCCCCCCCCCCCCO` it was “inactive”.
Take `Cc1ccc(C(C)C)c(O)c1`: the call was inactive.
The same measure, in the same setting: in the case of `Nc1ccc(S(=O)(=O)c2ccc(N)cc2)cc1` it was “inactive”; in that of `Nc1nc(N)c2nc(CNc3ccc(C(=O)N[C@@H](CCC(=O)O)C(=O)O)cc3)cnc2n1`, “inactive”; in that of `CCCCc1ccc2c(n1)[C@@H](c1ccc(OC)cc1C[C@H](C)C(=O)O)[C@H](C(=O)O)[C@H]2c1ccc2c(c1)OCO2`, “inactive”.

The next assay in a line: ATG_M_19_CIS: Attagene CIS-FACTORIAL HepG2 Assay for M19 Transcription Factor (Internal Marker) (AID 2282939). The note with it: HepG2 Attagene CIS-FACTORIAL M19 internal marker reporter; actives raise or lower the signal. An outline of the steps:
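Following a 24 h exposure, RNA from transfected HepG2 cells was reverse-transcribed, PCR-amplified with reporter-specific primers, end-labelled with 6-FAM and HpaI-digested before capillary separation. Values represent gain or loss versus DMSO.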
`O=C(N[C@@H](Cc1ccccc1)[C@@H](O)C(=O)N1C[C@@H](O)[C@@H](O)C1)c1cc2cc(Cl)ccc2[nH]1`: the result was inactive.
Regarding `CCCCCCCCCCCCCCCC`, the compound was classed as inactive.
`Cc1ccc(C)c(C)c1`: the call was inactive.
On the same count and under the same terms, the entry for `C=CCOC(=O)c1ccccc1C(=O)OCC=C` is “inactive”; for `CCCCCCCCCCC` it is “inactive”; for `COc1cc(-c2nc(NC(=O)c3cc4cc(C)cc(C)c4n3CC(=O)O)sc2CCC2CCCCC2)c(OC)cc1Cl` it is “inactive”.
Still for that read-out and setting: the entry for `Cc1cc(NC(=O)C(=O)O)cc(C)c1Oc1ccc(O)c2c1CCC2` is “inactive”.
In the case of `O=C(OCCCCCOC(=O)c1ccccc1)c1ccccc1`, the compound was called inactive.
The same measure, in the same setting: in the case of `COC(=O)c1ccc(O)cc1` it was “inactive”; in that of `CCCCCCCC=O`, “inactive”.
The same measure, in the same setting: in the case of `CCCCC(CC)COC(=O)CC(C(=O)OCC(CC)CCCC)S(=O)(=O)O` (stereo not given) it was “inactive”; in that of `C[Si]1(C)O[Si](C)(C)O[Si](C)(C)O[Si](C)(C)O1`, “inactive”.
The same measure, in the same setting: in the case of `C=CCc1ccc(O)c(OC)c1` it was “inactive”; in that of `NS(=O)(=O)c1cc2c(cc1Cl)NCNS2(=O)=O`, “inactive”; in that of `COc1cc(/C=C/C(=O)CC(=O)/C=C/c2ccc(O)c(OC)c2)ccc1O`, “inactive”.
With `CCOC(=O)CCC(=O)OCC`, the compound was called inactive.
As for `CC(CO)OC(C)CO` (stereo not given) (tested in a mixture with another compound), the outcome was inactive.
Same read-out and setting: the entry for `O=C(O)CCCCC(=O)O` is “inactive”; for `Cc1cc(=O)[nH]c(=S)[nH]1` it is “inactive”; for `Cc1nc(-c2ccc3c(c2)CCN(CCC2CCC(NC(=O)/C=C/c4ccc(F)cc4)CC2)CC3)no1` (stereo not given) it is “inactive”.
As to `Oc1ccc2c(c1)OC[C@@H](N1CCC(O)(c3ccc(F)cc3)CC1)[C@H]2O`, the outcome was inactive.
The same measure, in the same setting: the entry for `NCC1(Cc2noc(=O)[nH]2)CCCCC1` is “inactive”; for `NCCO` it is “inactive”.
On to `CC1=C(/C=C/C(C)=C/C=C/C(C)=C/CO)C(C)(C)CCC1`, for which the AC50 is 172 µM (active).
In the case of `Cc1cccc([N+](=O)[O-])c1C`, the call was inactive.
On the same count and under the same terms, the entry for `CCCCCCCCCCCCCO` is “inactive”.
The same measure, in the same setting: the entry for `Cc1ccc(C(C)C)c(O)c1` is “inactive”; for `Nc1ccc(S(=O)(=O)c2ccc(N)cc2)cc1` it is “inactive”.
On to `Nc1nc(N)c2nc(CNc3ccc(C(=O)N[C@@H](CCC(=O)O)C(=O)O)cc3)cnc2n1`, for which the result was inactive.
The same measure, in the same setting: in the case of `CCCCc1ccc2c(n1)[C@@H](c1ccc(OC)cc1C[C@H](C)C(=O)O)[C@H](C(=O)O)[C@H]2c1ccc2c(c1)OCO2` it was “inactive”.

Another assay in a line: ATG_ERE_CIS: Attagene CIS-FACTORIAL HepG2 Assay for Estrogen Response Element (ERE) (AID 2282940). As to conditions: HepG2 ERE cis-reporter, Attagene RNA transcript; actives raise or lower the signal. The method, boiled down: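 HepG2, transient cis-reporter units, 24 h exposure. RNA isolated, oligo(dT) RT, reporter-specific PCR, FAM extension, HpaI cut, CE detection. Gain/loss-of-signal vs DMSO.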
With `O=C(N[C@@H](Cc1ccccc1)[C@@H](O)C(=O)N1C[C@@H](O)[C@@H](O)C1)c1cc2cc(Cl)ccc2[nH]1`, the call was inactive.
`CCCCCCCCCCCCCCCC`: the compound was classed as inactive.
Still for that read-out and setting: the entry for `Cc1ccc(C)c(C)c1` is “inactive”; for `C=CCOC(=O)c1ccccc1C(=O)OCC=C` it is “inactive”; for `CCCCCCCCCCC` it is “inactive”.
Same read-out and setting: in the case of `COc1cc(-c2nc(NC(=O)c3cc4cc(C)cc(C)c4n3CC(=O)O)sc2CCC2CCCCC2)c(OC)cc1Cl` it was “inactive”; in that of `Cc1cc(NC(=O)C(=O)O)cc(C)c1Oc1ccc(O)c2c1CCC2`, “inactive”.
As for `O=C(OCCCCCOC(=O)c1ccccc1)c1ccccc1`, the result was inactive.
Turning to `COC(=O)c1ccc(O)cc1`, the AC50 is 67.4 µM (active).
As for `CCCCCCCC=O`, the compound was classed as inactive.
On the same count and under the same terms, the entry for `CCCCC(CC)COC(=O)CC(C(=O)OCC(CC)CCCC)S(=O)(=O)O` (stereo not given) is “inactive”.
For the compound `C[Si]1(C)O[Si](C)(C)O[Si](C)(C)O[Si](C)(C)O1`, the AC50 was 27.2 µM (active).
On to `C=CCc1ccc(O)c(OC)c1`, for which the call was inactive.
On the same count and under the same terms, the entry for `NS(=O)(=O)c1cc2c(cc1Cl)NCNS2(=O)=O` is “inactive”; for `COc1cc(/C=C/C(=O)CC(=O)/C=C/c2ccc(O)c(OC)c2)ccc1O` it is “inactive”; for `CCOC(=O)CCC(=O)OCC` it is “inactive”.
Same read-out and setting: in the case of `CC(CO)OC(C)CO` (stereo not given) (tested in a mixture with another compound) it was “inactive”; in that of `O=C(O)CCCCC(=O)O`, “inactive”.
Still for that read-out and setting: the entry for `Cc1cc(=O)[nH]c(=S)[nH]1` is “inactive”.
With `Cc1nc(-c2ccc3c(c2)CCN(CCC2CCC(NC(=O)/C=C/c4ccc(F)cc4)CC2)CC3)no1` (stereo not given), the compound was classed as inactive.
Still for that read-out and setting: the entry for `Oc1ccc2c(c1)OC[C@@H](N1CCC(O)(c3ccc(F)cc3)CC1)[C@H]2O` is “inactive”; for `NCC1(Cc2noc(=O)[nH]2)CCCCC1` it is “inactive”.
On the same count and under the same terms, the entry for `NCCO` is “inactive”.
On to `CC1=C(/C=C/C(C)=C/C=C/C(C)=C/CO)C(C)(C)CCC1`, for which the AC50 is 4.13 µM (active).
Regarding `Cc1cccc([N+](=O)[O-])c1C`, the outcome was inactive.
Take `CCCCCCCCCCCCCO`: the compound was classed as inactive.
As to `Cc1ccc(C(C)C)c(O)c1`, the result was inactive.
On to `Nc1ccc(S(=O)(=O)c2ccc(N)cc2)cc1`, for which the AC50 was 100 µM (active).
In the case of `Nc1nc(N)c2nc(CNc3ccc(C(=O)N[C@@H](CCC(=O)O)C(=O)O)cc3)cnc2n1`, the call was inactive.
Same read-out and setting: in the case of `CCCCc1ccc2c(n1)[C@@H](c1ccc(OC)cc1C[C@H](C)C(=O)O)[C@H](C(=O)O)[C@H]2c1ccc2c(c1)OCO2` it was “inactive”.

Broadly, the AC50 is the concentration giving half of the maximal activity seen.
